Where “and” joins values, the source holds several entries; their conditions need not be identical. Equal entries are not always repeated. Some compounds were tested as several samples or in several runs, with calls that do not always agree. Calls of active or inactive are those of the source. How the source made its calls: active means hit-call score of the fitted dose curve at least 0.9, where 1 is the maximum; inactive means score below 0.9.
Columns and labels:
Conditions in all cases: primary human HUVEC with PBMC; actives raise or lower the signal
[1] = read-out: Monocyte Chemoattractant Protein-1 (MCP1), CCL2 (gene 6347); assay: BSK_LPS_MCP1: BioMAP Diversity Plus: LPS Assay for Monocyte Chemoattractant Protein-1 (MCP1) Biomarker Activity (AID 2283081);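 on AC50: secreted MCP-1 protein quantified by ELISA in culture supernatant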
In short: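 LPS-stimulated HUVEC/PBMC co-culture; chemical, 24 h; MCP-1 by ELISA; bidirectional fit vs DMSO; cytotoxicity via SRB (0.1% stain, 10% TCA fix, 560 nm) in parallel wells.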

[2] = BSK_LPS_PGE2: BioMAP Diversity Plus: LPS Assay for Prostaglandin E2 (PGE2) Biomarker Activity (AID 2283082);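 on AC50: secreted prostaglandin E2 measured by ELISA in LPS-stimulated co-culture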
In short: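 HUVEC plus PBMC co-culture stimulated with LPS; secreted PGE2 quantified by ELISA 24 h after chemical dosing. Activity fitted bidirectionally against DMSO as negative control and baseline; parallel SRB total-protein staining served as cytotoxicity check.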

[3] = read-out: Tissue Factor, F3 (gene 2152); assay: BSK_LPS_TissueFactor: BioMAP Diversity Plus: LPS Assay for Tissue Factor Biomarker Activity (AID 2283084)
In short: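 In this co-culture system of umbilical vein endothelium with PBMC, stimulated with LPS, cell-surface CD142 is detected by ELISA at 24 h. Endpoint values derive from bidirectional fitting, DMSO serving as baseline.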

[4] = read-out: Tumor necrosis factor (Homo sapiens) (UniProt P01375); assay: BSK_LPS_TNFa: BioMAP Diversity Plus: LPS Assay for Tumour Necrosis Factor alpha (TNFa) Biomarker Activity (AID 2283085)
In short: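 Human umbilical vein endothelial cells co-cultured with PBMC were exposed to test chemical and TNFa measured by ELISA 24 h after dosing. Bidirectional curve fitting was done relative to DMSO as negative control and baseline.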

[5] = read-out: Vascular cell adhesion molecule 1 (VCAM1), VCAM1 (gene 7412); assay: BSK_LPS_VCAM1: BioMAP Diversity Plus: LPS Assay for Vascular cell adhesion molecule 1 (VCAM1) Biomarker Activity (AID 2283086)
In short: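 Human umbilical vein endothelial cells co-cultured with peripheral blood mononuclear cells under LPS stimulation were exposed to test chemical for 24 h. VCAM-1 levels were then measured by ELISA, with bidirectional curve fitting relative to DMSO as negative control and baseline.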

CD38, CD38 (gene 952) = assay: BSK_SAg_CD38: BioMAP Diversity Plus: SAg Assay for CD38 Biomarker Activity (AID 2283087)
In short: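 Fluorescence ELISA of cell-surface CD38 served as the read-out, with either increase or decrease fitted against DMSO controls. Cells were a human umbilical vein endothelium plus PBMC co-culture under SEB/TSST-1 stimulation, measured 24 h after dosing.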

CD40, CD40 (gene 958) = assay: BSK_SAg_CD40: BioMAP Diversity Plus: SAg Assay for CD40 Biomarker Activity (AID 2283088)
In short: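 Fluorescence ELISA read-out of CD40 from umbilical vein endothelium plus peripheral blood mononuclear cells, sampled 24 h after dosing. Values come from bidirectional curve fitting with DMSO as baseline.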

CD69, CD69 (gene 969) = assay: BSK_SAg_CD69: BioMAP Diversity Plus: SAg Assay for CD69 Biomarker Activity (AID 2283089);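 on AC50: cell surface CD69 protein quantified by ELISA with fluorescence detection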
In short: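 ELISA, fluorescence read-out: CD69 on human umbilical vein endothelial cell + PBMC co-culture, 24 h post-dosing. Gain or loss of signal fitted bidirectionally against DMSO baseline.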

[6] = read-out: Monocyte Chemoattractant Protein-1 (MCP1), CCL2 (gene 6347); assay: BSK_SAg_MCP1: BioMAP Diversity Plus: SAg Assay for Monocyte Chemoattractant Protein-1 (MCP1) Biomarker Activity (AID 2283090)
In short: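 MCP-1 levels in the endothelial–PBMC SAg co-culture were quantified by ELISA at 24 h post-dosing; both increases and decreases versus DMSO scored. Cytotoxicity monitored by SRB total protein in parallel cultures.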

[7] = read-out: Macrophage colony-stimulating factor (MCSF), CSF1 (gene 1435); assay: BSK_LPS_MCSF: BioMAP Diversity Plus: LPS Assay for Macrophage colony-stimulating factor (MCSF) Biomarker Activity (AID 2283083)
In short: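 Compound is added to a human vascular primary co-culture of umbilical vein endothelium and blood mononuclear cells. After 24 h, M-CSF is quantified by ELISA. Signal changes are fitted in both directions against DMSO.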

Measured: AC50

Chain of Tumor necrosis factor (Homo sapiens) (P01375 whole entry, looked up): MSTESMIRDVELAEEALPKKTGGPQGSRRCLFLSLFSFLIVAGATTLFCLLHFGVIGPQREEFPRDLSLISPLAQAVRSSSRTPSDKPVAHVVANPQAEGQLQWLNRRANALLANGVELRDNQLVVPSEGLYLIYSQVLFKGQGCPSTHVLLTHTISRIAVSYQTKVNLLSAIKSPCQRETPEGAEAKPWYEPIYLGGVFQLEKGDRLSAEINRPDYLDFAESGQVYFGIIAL

CC(C)Cc1ccc(C(C)C(=O)O)cc1 (configuration not stated)
active: [2] 0.897 µM
not listed: [7]
inactive: all other assays above

C[C@]12CC[C@@H]3c4ccc(O)cc4CC[C@H]3[C@@H]1CC[C@@H]2O
active: [5] 16.5 µM | CD38, CD38 (gene 952) 16.7 µM | CD40, CD40 (gene 958) 15.8 µM | CD69, CD69 (gene 969) 20 µM
inactive: [1] | [2] | [4]

CCOC(=O)CCCCCCCCC(=O)OCC
not listed: [3] | [7]
inactive: all other assays above

CCC(=O)OCC=Cc1ccccc1
not listed: [3]
inactive: all other assays above

O=C(O)C(F)(F)OC(F)(F)C(F)(F)OC(F)(F)C(F)(F)C(F)(F)C(F)(F)F
active: [2] 15 µM and 11.1 µM | [5] 24.4 µM | CD38, CD38 (gene 952) 41.9 µM | CD40, CD40 (gene 958) 44 µM | CD69, CD69 (gene 969) 34.2 µM
inactive: [1] | [4] | [5] | CD38, CD38 (gene 952) | CD40, CD40 (gene 958) | CD69, CD69 (gene 969) | [6]

OCC(F)(OC(F)(F)C(F)(OC(F)(F)C(F)(F)C(F)(F)F)C(F)(F)F)C(F)(F)F (configuration not stated)
active: [2] 5.49 µM and 5.04 µM | [4] 5.64 µM and 5.47 µM | [5] 5.05 µM | CD40, CD40 (gene 958) 2.38 µM and 2.34 µM | CD69, CD69 (gene 969) 3.33 µM and 713 nM | [6] 2.27 µM and 1.92 µM
inactive: [1] | [5] | CD38, CD38 (gene 952)

CC/C(=C(\c1ccccc1)c1ccc(OCCN(C)C)cc1)c1ccccc1
inactive: [2]
active: [1] 28.3 µM and 12.4 µM | [2] 33.6 µM | [3] 29.1 µM and 20 µM | [4] 28.6 µM and 17.4 µM | [5] 24.3 µM and 13.6 µM | CD38, CD38 (gene 952) 8.87 µM and 7.95 µM | CD40, CD40 (gene 958) 9.12 µM and 6.03 µM | CD69, CD69 (gene 969) 8.89 µM and 8.09 µM | [6] 10.4 µM and 10.1 µM

O=S(=O)(O)C(F)(F)C(F)(F)OC(F)(F)C(F)(F)F
not listed: [7]
inactive: all other assays above

C=C(C)C(N)=O
not listed: [3] | [7]
inactive: all other assays above

CCCCOCCOCCO
not listed: [3] | [7]
inactive: all other assays above

COc1ccccc1NC(=O)CC(C)=O
not listed: [3] | [7]
inactive: all other assays above

CC(C)CCCC(C)(C)O
not listed: [3] | [7]
inactive: all other assays above

O=S1(=O)CC(Cl)(Cl)C(Cl)(Cl)C1
active: [1] 1.76 µM | [4] 938 nM | [5] 0.797 µM | CD38, CD38 (gene 952) 0.35 µM | CD40, CD40 (gene 958) 0.48 µM | CD69, CD69 (gene 969) 0.486 µM | [6] 0.807 µM
inactive: [2]

CC1(C)[C@H](C=C(Cl)Cl)[C@H]1C(=O)OCc1cccc(Oc2ccccc2)c1
not listed: [3] | [7]
inactive: all other assays above

CCCCCCCCCC(=O)OCC
not listed: [7]
inactive: all other assays above

CC(=O)CCC=C(C)CCC=C(C)C
not listed: [3]
inactive: all other assays above

CC(=O)c1ccc(C)cc1
not listed: [3]
inactive: all other assays above

c1ccc(OCCOc2ccccc2)cc1
active: CD38, CD38 (gene 952) 1.49 µM
inactive: [1] | [2] | [4] | [5] | CD38, CD38 (gene 952) | CD40, CD40 (gene 958) | CD69, CD69 (gene 969) | [6]

Nc1ccc(N)c([N+](=O)[O-])c1
active: [5] 5.09 µM | CD69, CD69 (gene 969) 8.69 µM
not listed: [3] | [7]
inactive: all other assays above

CC(C)(CO)CO
not listed: [7]
inactive: all other assays above

C=C(C)C(=O)OCCC(F)(F)C(F)(F)C(F)(F)C(F)(F)C(F)(F)C(F)(F)C(F)(F)C(F)(F)F
inactive: [1] | [2] | [4] | [5] | CD38, CD38 (gene 952) | CD40, CD40 (gene 958) | CD69, CD69 (gene 969) | [6]
active: [5] 1.22 µM

c1ccc(Sc2ccccc2)cc1
active: [1] 20 µM | [5] 31.6 µM | CD40, CD40 (gene 958) 32.3 µM | CD69, CD69 (gene 969) 29.7 µM | [6] 8 µM
inactive: [2] | [4] | CD38, CD38 (gene 952)

CCn1cc(C(=O)O)c(=O)c2ccc(C)nc21
not listed: [3] | [7]
inactive: all other assays above

C=C1CC/C=C(\C)CC[C@@H]2[C@@H]1CC2(C)C
active: [2] 3.97 µM | [5] 29.4 µM | CD38, CD38 (gene 952) 30.7 µM | CD40, CD40 (gene 958) 31.7 µM | CD69, CD69 (gene 969) 32.8 µM | [6] 34.4 µM
inactive: [1] | [4]

CCCCN(CCO)CCO
not listed: [3] | [7]
inactive: all other assays above

CCCCCCCC1CCCC1=O (configuration not stated)
not listed: [3] | [7]
inactive: all other assays above

C#C[C@]1(O)CC[C@H]2[C@@H]3CCc4cc(O)ccc4[C@H]3CC[C@@]21C
active: [1] 6.83 µM | [5] 6.47 µM | [6] 5.56 µM
not listed: [3] | [7]
inactive: all other assays above

c1ccc2c(c1)-c1ccc3ccc4cccc5cc-2c1c3c45
inactive: [2] | [4] | [5] | [6]
active: [1] 2.71 µM | CD38, CD38 (gene 952) 6.08 µM | CD40, CD40 (gene 958) 1.98 µM | CD69, CD69 (gene 969) 1.98 µM

COC(=O)c1ccc(C(=O)OC)cc1
not listed: [3] | [7]
inactive: all other assays above

O=C(c1ccc(OCCN2CCCCC2)cc1)c1c(-c2ccc(O)cc2)sc2cc(O)ccc12
active: [1] 30.8 µM | [2] 20 µM | [4] 33800 nM | [5] 28.4 µM | CD38, CD38 (gene 952) 30.1 µM | CD40, CD40 (gene 958) 19.4 µM | CD69, CD69 (gene 969) 23 µM | [6] 30.7 µM

NC(=O)c1c(Cl)cccc1Cl
not listed: [3] | [7]
inactive: all other assays above

CCOC(=O)C=Cc1ccccc1
not listed: [3] | [7]
inactive: all other assays above

O=C1OC2(c3ccc(O)cc3Oc3cc(O)ccc32)c2ccccc21
not listed: [3] | [7]
inactive: all other assays above

CC=CC(=O)C1=C(C)C=CCC1(C)C
not listed: [3] | [7]
inactive: all other assays above

OCCN1CCOCC1
not listed: [3] | [7]
inactive: all other assays above

CCCO[Si](OCCC)(OCCC)OCCC
not listed: [3] | [7]
inactive: all other assays above

O=C(O)C(F)(F)C(F)(F)C(F)(F)C(F)(F)C(F)(F)C(F)(F)C(F)(F)C(F)F
not listed: [3] | [7]
inactive: all other assays above

CC(C)(C)c1cccc(O)c1
not listed: [3] | [7]
inactive: all other assays above

CC1=CC(C)C(C=O)C(C)C1 (configuration not stated) (tested in a mixture with another compound)
not listed: [3] | [7]
inactive: all other assays above

CCCCCCCCCCCCS
inactive: [4] | [6]
active: [1] 33.3 µM | [2] 3.97 µM | [5] 20 µM | CD38, CD38 (gene 952) 28.6 µM | CD40, CD40 (gene 958) 20 µM | CD69, CD69 (gene 969) 20 µM

CC(=O)OCC=C(C)CCC=C(C)CCC=C(C)C
not listed: [3] | [7]
inactive: all other assays above

C=CC(=O)OCC(CO)(COC(=O)C=C)COC(=O)C=C
active: [1] 0.0816 µM | [2] 0.118 µM | [4] 163 nM | [5] 0.14 µM | CD38, CD38 (gene 952) 0.34 µM | CD40, CD40 (gene 958) 0.696 µM | CD69, CD69 (gene 969) 0.384 µM | [6] 0.686 µM

C=C(F)C(=O)OC(C(F)(F)F)C(F)(F)F
not listed: [3] | [7]
inactive: all other assays above

CC(=O)OC(C)(C)C1CC=C(C)CC1 (configuration not stated)
not listed: [3] | [7]
inactive: all other assays above

Source: PubChem BioAssay (EPA / NIEHS)
